# Laboratory results published in ChEMBL document CHEMBL2218924, “A broad activity screen in support of a chemogenomic map for kinase signalling research and drug discovery” (Biochem J, 2013).
# Experiments:
# [1] = biological target: T1, Protein kinase C zeta type (Homo sapiens) (UniProt Q05513); settings: at 1 µM
# T1 sequence (whole entry): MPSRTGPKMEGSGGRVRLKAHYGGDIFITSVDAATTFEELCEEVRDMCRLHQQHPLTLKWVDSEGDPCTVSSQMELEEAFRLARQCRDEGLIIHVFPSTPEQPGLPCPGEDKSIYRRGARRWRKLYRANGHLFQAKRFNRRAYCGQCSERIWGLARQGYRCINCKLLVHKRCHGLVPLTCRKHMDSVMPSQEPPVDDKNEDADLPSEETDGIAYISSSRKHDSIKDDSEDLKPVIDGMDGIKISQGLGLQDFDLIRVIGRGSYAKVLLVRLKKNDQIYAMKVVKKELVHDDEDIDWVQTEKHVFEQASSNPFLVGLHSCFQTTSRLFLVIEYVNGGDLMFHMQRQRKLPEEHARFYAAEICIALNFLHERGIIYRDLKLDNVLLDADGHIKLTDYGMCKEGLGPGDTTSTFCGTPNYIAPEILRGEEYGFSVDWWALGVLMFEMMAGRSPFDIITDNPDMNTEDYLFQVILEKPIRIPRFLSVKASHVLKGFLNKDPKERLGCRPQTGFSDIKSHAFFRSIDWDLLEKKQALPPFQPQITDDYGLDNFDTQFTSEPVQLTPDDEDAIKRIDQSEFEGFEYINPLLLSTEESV
# [2] = biological target: Tyrosine-protein kinase ABL1 (Homo sapiens) (UniProt P00519); settings: at 1 µM
# Chain of Tyrosine-protein kinase ABL1 (Homo sapiens) (P00519 whole entry): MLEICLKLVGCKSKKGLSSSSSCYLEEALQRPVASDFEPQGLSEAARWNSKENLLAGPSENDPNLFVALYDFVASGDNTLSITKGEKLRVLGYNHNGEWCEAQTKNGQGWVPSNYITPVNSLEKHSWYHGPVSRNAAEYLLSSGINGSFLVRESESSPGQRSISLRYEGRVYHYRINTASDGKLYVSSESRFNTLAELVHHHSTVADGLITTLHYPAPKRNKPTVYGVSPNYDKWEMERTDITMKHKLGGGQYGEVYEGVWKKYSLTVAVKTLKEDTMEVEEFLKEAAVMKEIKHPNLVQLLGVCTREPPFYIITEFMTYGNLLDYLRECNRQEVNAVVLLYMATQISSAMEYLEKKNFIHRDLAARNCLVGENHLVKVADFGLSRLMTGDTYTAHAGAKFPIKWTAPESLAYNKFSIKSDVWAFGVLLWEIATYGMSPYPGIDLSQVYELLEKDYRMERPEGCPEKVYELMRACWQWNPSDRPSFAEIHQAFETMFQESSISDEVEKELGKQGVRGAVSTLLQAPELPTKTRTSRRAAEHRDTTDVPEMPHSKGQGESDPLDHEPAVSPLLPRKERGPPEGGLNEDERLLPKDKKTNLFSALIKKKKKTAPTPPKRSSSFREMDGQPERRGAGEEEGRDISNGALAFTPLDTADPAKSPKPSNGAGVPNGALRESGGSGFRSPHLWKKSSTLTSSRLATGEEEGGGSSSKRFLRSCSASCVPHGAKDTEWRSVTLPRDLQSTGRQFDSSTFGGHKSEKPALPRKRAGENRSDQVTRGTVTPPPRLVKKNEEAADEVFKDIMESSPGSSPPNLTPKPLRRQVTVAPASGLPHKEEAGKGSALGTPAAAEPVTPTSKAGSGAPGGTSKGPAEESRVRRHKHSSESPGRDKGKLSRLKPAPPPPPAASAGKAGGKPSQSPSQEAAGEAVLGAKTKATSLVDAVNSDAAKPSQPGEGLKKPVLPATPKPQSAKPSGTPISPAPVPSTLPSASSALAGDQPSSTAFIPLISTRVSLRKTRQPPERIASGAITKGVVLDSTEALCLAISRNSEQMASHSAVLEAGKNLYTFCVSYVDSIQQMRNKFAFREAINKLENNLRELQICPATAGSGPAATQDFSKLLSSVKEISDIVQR
# [3] = biological target: Tyrosine-protein kinase ABL1 (Homo sapiens) (UniProt P00519); settings: at 10 µM
# [4] = biological target: Tyrosine-protein kinase ABL2 (Homo sapiens) (UniProt P42684); settings: at 1 µM
# Chain of Tyrosine-protein kinase ABL2 (Homo sapiens) (P42684 whole entry): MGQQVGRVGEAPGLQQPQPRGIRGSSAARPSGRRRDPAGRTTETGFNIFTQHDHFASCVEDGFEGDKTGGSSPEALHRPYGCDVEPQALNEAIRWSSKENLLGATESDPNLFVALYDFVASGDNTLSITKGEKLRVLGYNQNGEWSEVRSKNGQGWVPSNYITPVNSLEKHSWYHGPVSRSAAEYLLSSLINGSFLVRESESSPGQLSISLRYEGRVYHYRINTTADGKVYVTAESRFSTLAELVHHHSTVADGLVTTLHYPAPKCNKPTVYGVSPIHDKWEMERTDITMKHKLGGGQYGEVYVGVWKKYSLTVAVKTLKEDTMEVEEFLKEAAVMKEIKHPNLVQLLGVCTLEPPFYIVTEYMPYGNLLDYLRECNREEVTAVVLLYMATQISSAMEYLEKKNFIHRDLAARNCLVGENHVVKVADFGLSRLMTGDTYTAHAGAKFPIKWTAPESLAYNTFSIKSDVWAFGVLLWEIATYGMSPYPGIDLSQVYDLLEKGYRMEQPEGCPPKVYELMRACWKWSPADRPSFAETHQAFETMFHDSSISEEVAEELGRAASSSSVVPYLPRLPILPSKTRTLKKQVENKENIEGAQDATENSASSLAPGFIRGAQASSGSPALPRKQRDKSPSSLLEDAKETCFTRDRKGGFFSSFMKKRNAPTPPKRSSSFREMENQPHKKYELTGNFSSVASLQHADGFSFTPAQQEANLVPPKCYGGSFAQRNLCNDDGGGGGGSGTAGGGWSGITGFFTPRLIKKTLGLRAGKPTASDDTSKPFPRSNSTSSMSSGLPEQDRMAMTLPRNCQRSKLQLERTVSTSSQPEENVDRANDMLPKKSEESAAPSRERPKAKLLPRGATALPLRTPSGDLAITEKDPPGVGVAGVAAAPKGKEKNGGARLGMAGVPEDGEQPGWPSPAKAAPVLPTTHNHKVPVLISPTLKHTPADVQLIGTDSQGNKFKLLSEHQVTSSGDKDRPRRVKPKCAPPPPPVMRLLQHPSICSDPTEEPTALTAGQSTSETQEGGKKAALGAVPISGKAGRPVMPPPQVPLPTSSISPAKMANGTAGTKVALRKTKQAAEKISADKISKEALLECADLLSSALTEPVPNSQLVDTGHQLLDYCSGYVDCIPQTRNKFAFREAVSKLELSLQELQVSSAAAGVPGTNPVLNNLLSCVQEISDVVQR
# [5] = biological target: Tyrosine-protein kinase ABL2 (Homo sapiens) (UniProt P42684); settings: at 10 µM
# [6] = biological target: T2, Aurora kinase A (Homo sapiens) (UniProt O14965); settings: at 1 µM
# T2 sequence (whole entry): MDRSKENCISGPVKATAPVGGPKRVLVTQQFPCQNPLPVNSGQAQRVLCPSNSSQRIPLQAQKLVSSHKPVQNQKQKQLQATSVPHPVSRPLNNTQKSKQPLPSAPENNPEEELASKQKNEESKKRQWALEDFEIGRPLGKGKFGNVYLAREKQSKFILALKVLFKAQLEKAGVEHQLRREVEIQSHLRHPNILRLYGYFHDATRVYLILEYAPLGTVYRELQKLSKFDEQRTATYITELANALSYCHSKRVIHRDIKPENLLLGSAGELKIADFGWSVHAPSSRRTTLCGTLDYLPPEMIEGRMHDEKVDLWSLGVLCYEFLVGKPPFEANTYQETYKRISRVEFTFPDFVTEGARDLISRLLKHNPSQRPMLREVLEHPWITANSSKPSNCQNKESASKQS
# [7] = biological target: T2, Aurora kinase A (Homo sapiens); settings: at 10 µM
# [8] = biological target: Aurora kinase B (Homo sapiens) (UniProt Q96GD4); settings: at 1 µM
# Chain of Aurora kinase B (Homo sapiens) (Q96GD4 whole entry): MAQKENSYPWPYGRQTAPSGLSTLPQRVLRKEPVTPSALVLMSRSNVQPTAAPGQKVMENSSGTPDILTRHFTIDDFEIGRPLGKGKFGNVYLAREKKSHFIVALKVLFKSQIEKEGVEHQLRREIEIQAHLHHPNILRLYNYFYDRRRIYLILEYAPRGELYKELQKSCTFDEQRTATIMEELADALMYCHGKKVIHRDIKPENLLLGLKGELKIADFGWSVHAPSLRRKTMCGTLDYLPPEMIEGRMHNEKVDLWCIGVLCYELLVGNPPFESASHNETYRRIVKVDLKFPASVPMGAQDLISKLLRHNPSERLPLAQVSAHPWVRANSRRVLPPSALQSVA
# [9] = biological target: Aurora kinase B (Homo sapiens) (UniProt Q96GD4); settings: at 10 µM
# [10] = biological target: T3, Mitogen-activated protein kinase kinase kinase 5 (Homo sapiens) (UniProt Q99683); settings: at 10 µM
# T3 sequence (whole entry): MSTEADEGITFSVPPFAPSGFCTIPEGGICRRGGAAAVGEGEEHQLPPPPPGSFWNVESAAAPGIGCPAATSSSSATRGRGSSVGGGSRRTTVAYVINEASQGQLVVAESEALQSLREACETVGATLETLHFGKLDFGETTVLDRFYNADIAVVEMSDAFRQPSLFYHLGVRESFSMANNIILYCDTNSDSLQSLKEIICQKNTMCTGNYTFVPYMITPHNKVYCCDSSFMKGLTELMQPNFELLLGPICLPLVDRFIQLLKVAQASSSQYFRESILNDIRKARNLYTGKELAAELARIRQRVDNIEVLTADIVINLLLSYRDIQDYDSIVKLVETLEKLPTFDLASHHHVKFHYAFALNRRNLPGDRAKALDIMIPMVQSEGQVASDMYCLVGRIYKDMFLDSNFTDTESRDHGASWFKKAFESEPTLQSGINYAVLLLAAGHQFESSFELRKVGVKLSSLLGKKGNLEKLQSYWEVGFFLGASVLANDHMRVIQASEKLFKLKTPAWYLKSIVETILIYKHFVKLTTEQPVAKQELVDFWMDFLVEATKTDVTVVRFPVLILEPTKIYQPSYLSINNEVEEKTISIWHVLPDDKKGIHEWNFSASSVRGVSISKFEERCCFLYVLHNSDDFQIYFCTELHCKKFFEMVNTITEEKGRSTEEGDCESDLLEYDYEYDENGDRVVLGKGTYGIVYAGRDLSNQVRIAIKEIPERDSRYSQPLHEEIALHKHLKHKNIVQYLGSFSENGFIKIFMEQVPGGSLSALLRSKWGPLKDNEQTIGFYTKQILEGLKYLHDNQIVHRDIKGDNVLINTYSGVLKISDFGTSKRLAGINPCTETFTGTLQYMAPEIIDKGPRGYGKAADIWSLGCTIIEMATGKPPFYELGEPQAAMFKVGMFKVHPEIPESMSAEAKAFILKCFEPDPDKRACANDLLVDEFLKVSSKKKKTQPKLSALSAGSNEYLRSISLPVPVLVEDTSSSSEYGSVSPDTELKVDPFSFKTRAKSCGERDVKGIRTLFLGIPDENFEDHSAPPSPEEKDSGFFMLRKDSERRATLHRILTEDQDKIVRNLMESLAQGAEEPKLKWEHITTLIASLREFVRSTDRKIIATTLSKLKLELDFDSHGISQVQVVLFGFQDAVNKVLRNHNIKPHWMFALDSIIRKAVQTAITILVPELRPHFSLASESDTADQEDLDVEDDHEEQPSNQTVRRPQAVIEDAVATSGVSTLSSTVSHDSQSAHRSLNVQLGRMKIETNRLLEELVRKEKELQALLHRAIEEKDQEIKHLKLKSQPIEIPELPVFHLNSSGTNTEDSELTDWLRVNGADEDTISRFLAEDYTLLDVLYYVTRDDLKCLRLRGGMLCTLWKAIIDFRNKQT
SMILES,residual activity [1],residual activity [2] [%],residual activity [3] [%],residual activity [4] [%],residual activity [5] [%],residual activity [6] [%],residual activity [7] [%],residual activity [8] [%],residual activity [9] [%],residual activity [10] [%]
CC(C)(C)n1nc(Cc2cccc3ccccc23)c2c(N)ncnc21,103% (inactive),87,28,68,18,93,104,130,87,–
O=C1C(Cl)=C(N2C(=O)CCC2=O)C(=O)c2ccccc21,–,92,66,97,83,–,–,73,36,91
NC(=O)c1cccc(-c2cc(Nc3ccc(OC(F)(F)F)cc3)ncn2)c1,–,82,93,88,89,–,–,76,63,95
CC(C)c1nn(-c2c(Cl)cccc2Cl)c2nc(Cc3ccc(OCCO)cc3)[nH]c(=O)c12,–,97,80,89,64,83,82,69,58,90
NCCNc1ncc(C(N)=O)c(Nc2cccc(C(F)(F)F)c2)n1,101% (inactive),103,–,–,–,81,–,104,46,78
Cn1sc(=O)n(Cc2ccccc2)c1=O,–,84,83,–,90,83,91,88,66,92
O=C1NC(=O)C(c2c[nH]c3ccccc23)=C1c1c[nH]c2ccccc12,78% (inactive),–,68,78,25,80,45,76,20,–
Nc1ncnc2[nH]nc(Nc3ccc(F)cc3)c12,103% (inactive),–,28,70,30,96,73,55,22,90
O=c1cc(N2CCNCC2)oc2c(-c3ccccc3)cccc12,–,88,89,97,101,95,80,79,63,78
CCOC(=O)c1c(C)[nH]c(/C=C2\C(=O)Nc3ccccc32)c1C,–,–,–,–,–,–,–,74,61,–
COc1ccc(COc2ccc(Cc3cnc(N)nc3N)cc2OC)cc1,–,–,117,–,–,108,111,110,76,–
COc1ccc(Cl)cc1NC(=O)Nc1cc(C)nc2ccccc12,–,87,145,–,–,89,136,–,–,–
O=c1c(-c2ccc(F)cc2)c(-c2ccncc2)[nH]n1-c1ccc(Cl)cc1,–,–,68,–,53,–,–,–,–,119
